PGE2 EP2 inh: human EP2 receptor antagonists, primary screen, TR-FRET cAMP, C6 glioma cells. C6 glioma cells expressing human EP2; cells stimulated with saturating PGE2. inhibition, % at 25 µM. actives 0.52% (n = 260,000). AID 1422, 2008;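 active = percent inhibition above 40 after rounding to a whole number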;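 note: rat C6 glioma host cells with rolipram phosphodiesterase inhibitor present; the protocol text gives 20 µM as final concentration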
Target sequence (P43116 whole entry, looked up): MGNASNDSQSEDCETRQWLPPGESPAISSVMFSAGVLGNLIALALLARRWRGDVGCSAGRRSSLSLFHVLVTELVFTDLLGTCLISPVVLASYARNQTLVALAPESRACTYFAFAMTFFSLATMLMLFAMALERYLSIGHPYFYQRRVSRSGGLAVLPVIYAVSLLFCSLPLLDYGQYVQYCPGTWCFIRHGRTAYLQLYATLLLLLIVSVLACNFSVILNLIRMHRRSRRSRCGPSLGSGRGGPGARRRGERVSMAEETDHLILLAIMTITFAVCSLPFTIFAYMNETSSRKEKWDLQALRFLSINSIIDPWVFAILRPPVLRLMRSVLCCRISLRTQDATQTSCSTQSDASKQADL
KCC2 mod: KCC2 cotransporter modulators, thallium flux, primary screen, cell-based, HEK293 KCC2, FluoZin-2 fluorescence, MLSMR; Solute carrier family 12 member 5 (Homo sapiens), Q9H2X9; KCC2 cells, thallium flux FluoZin-2 fluorescence; B-score of Tl+ flux slope (higher = more flux/activation; lower = inhibition) at 10 µM; actives 2.2% (n = 190,000); AID 1456, 2008;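 active = thallium flux slope and its plate-corrected score both differing from the plate sample mean at a set confidence after two filtering rounds, in either direction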;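 note: slope of fluorescence scaled to starting intensity during 10 to 20 s after thallium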
EP2 modulator: EP2 receptor modulators, cAMP readout, primary screen, cell-based, HTRF cAMP, PGE2 stimulation; Prostaglandin E2 receptor EP2 subtype (Homo sapiens), P43116; EP2-expressing cells, cAMP HTRF FRET, PGE2 co-stimulation; induction, % at 25 µM; actives 0.83% (n = 260,000); AID 940, 2007;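 active = compounds whose cAMP rise, as percent of the full-agonist control response, exceeds 60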;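 note: rat C6 glioma line stably carrying human EP2 under a CMV promoter; the protocol text gives 20 µM as final concentration; 100% = response of wells given 1 µM PGE2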
S1P3 antag: S1P3 receptor antagonists, primary screen, cell-based; Sphingosine 1-phosphate receptor 3 (Homo sapiens), Q99500; CHO S1P3 NFAT-BLA reporter, FRET fluorescence, antagonist mode; inhibition, % at 4.98 µM; actives 0.27% (n = 170,000);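 active = inhibition above the plate cutoff, the mean inhibition of test wells on that plate plus 3 SD, cut at about 28% in these data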;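 note: cells challenged with S1P at its EC80 of 0.8 µM; blue over green emission ratio from cleaved BLA substrate after 4 h stimulation; 0% = S1P-stimulated wells and 100% = unstimulated DMSO-only wells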
Target sequence (Q99500 whole entry, looked up): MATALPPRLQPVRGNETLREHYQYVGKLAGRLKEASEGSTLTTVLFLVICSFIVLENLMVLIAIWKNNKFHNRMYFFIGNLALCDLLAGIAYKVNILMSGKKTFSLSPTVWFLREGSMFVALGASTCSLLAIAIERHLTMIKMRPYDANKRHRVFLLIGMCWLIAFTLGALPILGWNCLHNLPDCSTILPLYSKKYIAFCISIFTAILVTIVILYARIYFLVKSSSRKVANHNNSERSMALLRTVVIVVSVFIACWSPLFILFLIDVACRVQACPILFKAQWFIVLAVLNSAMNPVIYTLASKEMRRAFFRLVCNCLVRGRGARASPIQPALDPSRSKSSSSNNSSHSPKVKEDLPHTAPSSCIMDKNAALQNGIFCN
KCC2 secondary: KCC2 modulators in sodium-free buffer, confirmation, cell-based, HEK293 KCC2, thallium flux, secondary assay; shares compounds with KCC2 mod; FluoZin2 fluorescence; active compounds read high; normalised thallium flux (F/F0 slope) at 10 µM; actives 15% (n = 3,700); AID 1713, 2009;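 active = thallium flux slope above the same plate's solvent-only control mean plus 3 SD; inconclusive = the two replicate wells disagree; inactive = no significant difference from solvent-only control wells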
KCC2 bumet counter: thallium flux persisting under bumetanide in KCC2 cells, confirmation, counter-screen for KCC2 modulator project, cell-based, HEK293 KCC2, FluoZin2, secondary assay 3; shares compounds with KCC2 mod; HEK293-KCC2 + bumetanide/ouabain; active compounds read high; normalized thallium flux at 10 µM; actives 49% (n = 3,700); AID 1714, 2009;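 active = thallium entry rate above the same plate's blocked-transporter control wells by more than 3 SD; inconclusive = the two repeat wells disagree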;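 note: raw slope of fluorescence over initial fluorescence between 10 and 20 s after thallium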
KCC2 sec2: KCC2 modulators without ouabain present, confirmation, cell-based, HEK293 KCC2, thallium flux, FluoZin2, secondary assay 2 | shares compounds with KCC2 mod | thallium flux FluoZin2 fluorescence; actives lie on both sides; F/F0 rise rate, 10–20 s post-thallium | normalized thallium flux at 10 µM | actives 23% (n = 3,700) | AID 1715, 2009;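 active = thallium flux slope more than 3 SD above or below the plate's solvent-only control mean, mostly below; inconclusive = the two repeat wells disagreed; inactive = no significant shift from solvent-only controls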;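 note: raw slope with 0.1% DMSO as baseline and bumetanide as block control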
HEK293 Tl flux: thallium flux modulation in parental HEK cells, confirmation, counter-screen for KCC2 modulator project, cell-based, counterscreen 1. shares compounds with KCC2 mod. HEK293 parental cells, thallium flux FluoZin2, ouabain; baseline-ratio fluorescence slope, 10–20 s after thallium. thallium flux rate (normalised fluorescence) at 10 µM. actives 46% (n = 3,700);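 active = thallium flux rate significantly above the same plate's solvent-only control wells, beyond their mean plus 3 SD; inconclusive = the two replicate wells gave conflicting results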
KCC2 ouabain: KCC2 inhibitors and activators, ouabain retest, confirmation, HEK-KCC2 cells; HEK293-KCC2, thallium flux FluoZin2 fluorescence; bidirectional: low = inhibitor, high = activator; raw Tl+ flux slope (below DMSO = inhibition, above = activation) at 10 µM; shares compounds with KCC2 mod; actives 48% (n = 3,700);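 active = thallium flux slope beyond 3 SD from same-plate DMSO control mean in most replicates, usually higher, sometimes lower; inconclusive = repeat tests gave conflicting results; inactive = no significant difference from controls in most replicates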;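 note: slope of initial-normalized fluorescence between seconds 10 and 20 after thallium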
HEK counter2: native HEK Tl+ uptake effects, second counter-screen – HEK cells, counterscreen 2, counter-screen for KCC2 modulator project, confirmation. actives 33% (n = 3,700). HEK293 parental, thallium flux FluoZin-2 fluorescence slope. thallium flux slope at 10 µM. shares compounds with KCC2 mod;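 active = thallium flux slope above the same plate's solvent-control mean plus 3 SD in both duplicate wells; inconclusive = duplicate wells that disagreed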;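 note: run without ouabain in cells lacking the KCC2 cotransporter; slope of fluorescence scaled to its starting value between 10 and 20 s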
* marks the source's active call; other numbers are inactive results; ? = inconclusive; · = no result shown. Hits are enriched below; roughly 3.1% of the tested compounds scored in any of these assays.

SMILES | PGE2 EP2 inh | KCC2 mod | EP2 modulator | S1P3 antag | KCC2 secondary | KCC2 bumet counter | KCC2 sec2 | HEK293 Tl flux | KCC2 ouabain | HEK counter2
OC1(c2cccnc2)CCN(CC2(c3ccc(Cl)cc3)CC2)CC1 | 2.0 | · | 9.7 | · | · | · | · | · | · | ·
COC(=O)CC1C(=O)NCCN1C(=O)CSc1nc2ccccc2c(=O)n1CC(C)C (configuration not stated) | 6.6 | 21.9* | 16.4 | -21.5 | 0.00666 | 0.0351* | 0.04* | 0.0324* | 0.0375* | 0.0265*
Cc1cc(Cl)ccc1OCC(=O)NNC(=O)c1cnccn1 | 3.8 | 9.45* | -0.8 | -14.4 | 0.00605 | 0.0154* | 0.0314 | 0.0153* | ? | 0.0135*
O=C(Cc1ccccc1)N/N=C/c1ccc([N+](=O)[O-])s1 | 6.4 | · | -40.6 | · | 0.00783 | ? | 0.0313 | ? | 0.02 | ?
O=C(COc1ccc(C=C2C(=O)NC(=O)NC2=O)cc1)NC1CCCCC1 | 14.4 | · | -1.4 | · | · | · | · | · | · | ·
CCn1c(COc2cccc(C)c2C)nnc1SCC(=O)NC(C)(C)C | 5.7 | · | -25.1 | · | · | · | · | · | · | ·
COc1ccc(OCC(=O)NC(=S)NNC(=O)COc2ccc(Br)cc2Cl)cc1 | 7.4 | 12.6* | -36.4 | -19.0 | 0.0112 | 0.0255* | 0.0333 | 0.0186* | 0.0265 | 0.0129*
CN(C)c1ccc(-c2nnn(Cc3ccccc3Br)n2)cc1 | 9.2 | -4.27* | -34.6 | -4.8 | 0.00929 | 0.0112* | 0.0316 | ? | 0.0205 | 0.0103
CC12CC3(C)CC(C)(C1)CC(C(=O)NC(=S)N1CCCC1)(C2)C3 | 4.6 | 7.86* | -14.5 | -21.9 | 0.00679 | 0.00949* | 0.0271 | 0.0102* | ? | ?
COc1ccc(N(CC(O)CN2CCCC2)S(=O)(=O)c2ccccc2)cc1 (configuration not stated) | 10.9 | · | -24.5 | · | · | · | · | · | · | ·
CC(=O)Nc1ccc(-c2nc3cc(Cl)ccc3o2)cc1 | 11.4 | · | -56.2 | · | · | · | · | · | · | ·
CCC(c1nnnn1CCOC)N(Cc1ccccc1)Cc1cc2cc(C)c(C)cc2[nH]c1=O (configuration not stated) | 7.2 | · | -5.9 | · | · | · | · | · | · | ·
COc1ccc(C)cc1NC(=O)CSc1nc(C)nc2sc(C)c(C)c12 | 9.4 | · | 57.1 | · | · | · | · | · | · | ·
CC(C1CC2CCC1C2)n1c(-c2ccco2)n[nH]c1=S (configuration not stated) | 1.0 | 21.1* | 40.3 | -15.6 | 0.017* | 0.0696* | ? | 0.0284* | 0.0557* | 0.0161*
COc1ccc2cc(C(c3nnnn3C3CCCCC3)N3CCN(c4ccccc4)CC3)c(=O)[nH]c2c1 (configuration not stated) | 11.6 | · | -27.9 | · | · | · | · | · | · | ·
Cc1ccc(N=C2NC(=O)/C(=C/C=C/c3ccco3)S2)cc1 | 8.2 | -0.049 | -73.6 | -0.8 | · | · | · | · | · | ·
Cc1nc2cc(C)c(C)cc2s1 | 5.7 | -0.602 | 18.2 | -6.1 | · | · | · | · | · | ·
O=C(CCSc1ccccc1)NCCSCc1ccccc1 | 6.9 | -3.53* | -4.3 | -6.7 | ? | 0.00387 | 0.0215* | ? | 0.0133* | ?
O=C(NNc1nc(-c2ccccc2)cs1)c1ccco1 | -0.6 | -6.16* | 0.3 | 0.9 | ? | ? | 0.019* | ? | 0.0123* | 0.0104
COC(=O)[C@@H]1CN(C(=O)Cn2ncc3ccccc3c2=O)C[C@H]1c1ccc(OC)cc1 | 7.8 | · | -30.5 | · | · | · | · | · | · | ·
C[C@@H](C[C@@H](O)[C@H](O)C(C)(C)O)[C@@H]1CC[C@]2(C)C3=CC[C@H]4C(C)(C)C(=O)CC[C@]4(C)[C@H]3CC[C@@]12C | 22.5 | 4.77* | 18.2 | 22.2 | 0.00524 | 0.0307* | 0.0314 | 0.00773 | ? | 0.0112
OC(CN1CCC2(CC1)CC(O)c1ccccc1O2)c1ccc(Cl)cc1 (configuration not stated) | 12.3 | · | -85.3 | · | · | · | · | · | · | ·
CN1CCC(Oc2ccccc2Sc2ccccc2)CC1 | 7.2 | -0.621 | -22.5 | 1.7 | · | · | · | · | · | ·
Cc1ccc(-c2nn(-c3ccccc3)cc2/C=N/NC(=O)c2ccc(Br)o2)cc1 | 16.2 | 3.16* | -27.3 | · | 0.00777 | 0.00663* | 0.0329 | 0.0101* | 0.0211 | 0.0136*
COc1ccc(/C(O)=C2/C(=O)C(=O)N(CCCN(C)C)C2c2ccccn2)cc1 (configuration not stated) | 11.7 | · | -8.7 | · | · | · | · | · | · | ·
SMILES | PGE2 EP2 inh | KCC2 mod | EP2 modulator | S1P3 antag | KCC2 secondary | KCC2 bumet counter | KCC2 sec2 | HEK293 Tl flux | KCC2 ouabain | HEK counter2
Cc1c(Cl)c([N+](=O)[O-])nn1CCCC(=O)N1CCN(c2ccccc2)CC1 | 7.1 | -2.74* | 32.1 | · | 0.01 | ? | 0.0354 | 0.00814 | 0.021 | ?
COc1cccc(NC(=S)NNC(=O)c2ccccc2OC(F)F)c1 | 12.2 | 2.43 | 2.0 | · | · | · | · | · | · | ·
CC(C)(C)c1cc(-c2n[nH]c(=S)n2-c2ccccc2F)n[nH]1 | 9.0 | 38.7* | 0.1 | -6.3 | 0.00717 | 0.0469* | 0.045* | 0.0331* | 0.0425* | 0.0305*
O=C(O)CCCCCN1C(=O)C2CCCCC2C1=O (configuration not stated) | 5.8 | -0.557 | 9.7 | · | · | · | · | · | · | ·
CC(C)(C)NC(=O)C(c1ccncc1)N(Cc1ccco1)C(=O)c1ccc(-c2ccccc2)[nH]1 (configuration not stated) | 8.3 | -4.99* | -28.6 | -0.1 | 0.00575 | 0.00516 | 0.0239* | 0.00761 | ? | 0.0109
Cc1ccccc1C(=O)NC(=S)Nc1ccc(N2CCOCC2)cc1 | 5.4 | 0.11 | -14.9 | 5.1 | · | · | · | · | · | ·
